Assay results as given in ChEMBL document CHEMBL1961873, “Compounds: GSK PKIS; Assays: Nanosyn kinase panel” (2012).

Target: T1, Mitogen-activated protein kinase kinase kinase kinase 2 (Homo sapiens) (UniProt Q12851);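 also: reported value is a mean of MAP4K2 inhibition at 1 µM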
T1 sequence (whole entry): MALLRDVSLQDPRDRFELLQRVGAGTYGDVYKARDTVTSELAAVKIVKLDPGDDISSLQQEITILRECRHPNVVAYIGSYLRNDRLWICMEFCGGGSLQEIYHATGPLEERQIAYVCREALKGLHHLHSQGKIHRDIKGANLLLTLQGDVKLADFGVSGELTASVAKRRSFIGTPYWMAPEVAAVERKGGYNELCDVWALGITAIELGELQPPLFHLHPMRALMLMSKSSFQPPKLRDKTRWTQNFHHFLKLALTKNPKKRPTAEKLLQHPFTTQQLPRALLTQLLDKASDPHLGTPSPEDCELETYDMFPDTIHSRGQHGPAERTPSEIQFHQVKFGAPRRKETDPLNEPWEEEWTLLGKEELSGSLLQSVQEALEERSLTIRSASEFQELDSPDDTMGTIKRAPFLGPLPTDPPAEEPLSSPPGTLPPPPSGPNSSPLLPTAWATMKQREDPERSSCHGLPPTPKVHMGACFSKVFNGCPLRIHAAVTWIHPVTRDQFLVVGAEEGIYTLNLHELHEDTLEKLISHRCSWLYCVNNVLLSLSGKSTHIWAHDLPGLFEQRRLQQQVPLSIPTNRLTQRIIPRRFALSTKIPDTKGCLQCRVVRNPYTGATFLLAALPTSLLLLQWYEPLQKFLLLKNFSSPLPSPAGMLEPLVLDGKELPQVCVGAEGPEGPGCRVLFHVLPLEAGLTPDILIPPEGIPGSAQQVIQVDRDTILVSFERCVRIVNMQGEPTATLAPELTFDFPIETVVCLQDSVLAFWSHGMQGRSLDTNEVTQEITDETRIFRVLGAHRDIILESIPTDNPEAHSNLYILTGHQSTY
Details: at 1 µM

Row | SMILES | inhibition [%]
1 | Nc1nccc(-c2c(-c3ccc(F)cc3)nn3cc(C(F)(F)F)ccc23)n1 | 1.52
2 | CN1CCN(C(=O)c2ccc(NC(=O)Nc3ccc(N(C)c4ccnc(Nc5ccc(CS(C)(=O)=O)cc5)n4)cc3)cc2)CC1 | 32.7
3 | CCn1c(-c2nonc2N)nc2c(C#CC(C)(C)O)nc(OCCNC)cc21 | 3.15
4 | COc1ccc(-c2nn3ncccc3c2-c2ccnc(Nc3cccc(C(F)(F)F)c3)n2)cc1 | 1.6
5 | Cc1ccc(C(=O)NC2CC2)cc1-c1ccc2[nH]ncc2c1 | 5.05
6 | Cc1ccc2c(c1)/C(=N/Nc1ccc(S(N)(=O)=O)cc1)C(=O)N2 | 4.98
7 | FC(F)(F)c1ccc(-c2nn3ncccc3c2-c2ccnc(Nc3ccc4c(c3)OCCO4)n2)cc1 | 6.88
8 | NS(=O)(=O)c1ccc(Nc2cc(-c3cccc(O)c3)n[nH]2)cc1 | 10.7
9 | Cc1cc(O)cc(C)c1/C=C/c1cncc(C(=O)N(C)C)c1 | 6.67
10 | COc1cc(Nc2nccc(-c3cnn4ncccc34)n2)cc(OC)c1 | 72.7
11 | COc1cccc(-n2ncc3c(N/N=C/c4ccc(C)cc4)ncnc32)c1 | 4.23
12 | [O-][S+]1CCN(Cc2ccc(-c3ccc4ncnc(Nc5ccc(OCc6ccccc6)c(Cl)c5)c4c3)o2)CC1 | 1.53
13 | COc1ccc2ncnc(Nc3ccc(OCc4ccccc4)cc3)c2c1 | 1.74
14 | CN(C)C(=O)O[C@H]1CN[C@H](C#Cc2cc3ncnc(Nc4ccc(OCc5cccc(F)c5)c(Cl)c4)c3s2)C1 | 2.78
15 | NS(=O)(=O)c1ccc(NC=C2C(=O)Nc3ccc4ncsc4c32)cc1 | 66.5
16 | CS(=O)(=O)CCNCc1nc(-c2ccc3ncnc(Nc4ccc(OCc5cccc(C(F)(F)F)c5)cc4)c3c2)cs1 | 3.96
17 | CCS(=O)(=O)c1ccc(OC)c(Nc2nccc(N(C)c3ccc4c(C)n[nH]c4c3)n2)c1 | 12.7

Row | SMILES | inhibition [%]
18 | Nc1nccc(-c2c(-c3ccc(F)cc3)ncn2CCCN2CCOCC2)n1 | -0.39
19 | COC(=O)c1ccc2c(c1)C(=Cc1cc(Br)c(O)c(Br)c1)C(=O)N2 | 4.06
20 | COc1cc2ncnc(Nc3ccc4c(cnn4Cc4ccccc4)c3)c2cc1OC | 1.51
21 | O=S(=O)(CCOCc1ccc(-c2ccc3ncnc(Nc4ccc(OCc5cccc(F)c5)c(Cl)c4)c3c2)o1)c1ccccc1 | 3.12
22 | NC(=O)c1sc(-n2cnc3ccccc32)cc1OCc1ccccc1Br | 8.46
23 | NS(=O)(=O)c1cccc(-c2cc3ccncc3cc2OCc2ccccc2)c1 | 10.2
24 | Cc1cc(Cl)cc2c1NC(=O)C2=NNc1ccc(S(N)(=O)=O)cc1 | 0.54
25 | Oc1cccc(-c2nc(-c3ccccc3)[nH]c2-c2ccncc2)c1 | 4.27
26 | COC(=O)Nc1nc2cc(Oc3ccc(NC(=O)Nc4cccc(Br)c4)cc3)ccc2[nH]1 | 10.2
27 | Nc1nccc(C#Cc2cncnc2Nc2ccc(OCc3cccc(F)c3)c(Cl)c2)n1 | -0.42
28 | O=C1Nc2ccc(-c3cccnc3)cc2C1=Cc1cc(Br)c(O)c(Br)c1 | 2.93
29 | Nc1ccc(C#Cc2cncnc2Nc2ccc(OCc3cccc(F)c3)c(Cl)c2)cc1 | 1.98
30 | NS(=O)(=O)c1cccc(Nc2cc(-c3ccc(F)cc3)n[nH]2)c1 | 4.93
31 | CCS(=O)(=O)c1ccc(OC)c(Nc2ncc(-c3cccc(OC)c3)o2)c1 | 6.14
32 | CCn1c(-c2nonc2N)nc2ccc(F)cc21 | 2.01
33 | O=C1Nc2ccccc2/C1=C/Nc1ccc2[nH]c(=O)[nH]c2c1 | 15.2
34 | CS(=O)(=O)Nc1cccc(-c2ccc3c(NC(=O)C4CC4)n[nH]c3c2)c1 | 2.98

Target: Mitogen-activated protein kinase kinase kinase kinase 4 (Homo sapiens) (UniProt O95819)
Details: at 0.1 µM

Chain of Mitogen-activated protein kinase kinase kinase kinase 4 (Homo sapiens) (O95819 2-1239 limits assumed): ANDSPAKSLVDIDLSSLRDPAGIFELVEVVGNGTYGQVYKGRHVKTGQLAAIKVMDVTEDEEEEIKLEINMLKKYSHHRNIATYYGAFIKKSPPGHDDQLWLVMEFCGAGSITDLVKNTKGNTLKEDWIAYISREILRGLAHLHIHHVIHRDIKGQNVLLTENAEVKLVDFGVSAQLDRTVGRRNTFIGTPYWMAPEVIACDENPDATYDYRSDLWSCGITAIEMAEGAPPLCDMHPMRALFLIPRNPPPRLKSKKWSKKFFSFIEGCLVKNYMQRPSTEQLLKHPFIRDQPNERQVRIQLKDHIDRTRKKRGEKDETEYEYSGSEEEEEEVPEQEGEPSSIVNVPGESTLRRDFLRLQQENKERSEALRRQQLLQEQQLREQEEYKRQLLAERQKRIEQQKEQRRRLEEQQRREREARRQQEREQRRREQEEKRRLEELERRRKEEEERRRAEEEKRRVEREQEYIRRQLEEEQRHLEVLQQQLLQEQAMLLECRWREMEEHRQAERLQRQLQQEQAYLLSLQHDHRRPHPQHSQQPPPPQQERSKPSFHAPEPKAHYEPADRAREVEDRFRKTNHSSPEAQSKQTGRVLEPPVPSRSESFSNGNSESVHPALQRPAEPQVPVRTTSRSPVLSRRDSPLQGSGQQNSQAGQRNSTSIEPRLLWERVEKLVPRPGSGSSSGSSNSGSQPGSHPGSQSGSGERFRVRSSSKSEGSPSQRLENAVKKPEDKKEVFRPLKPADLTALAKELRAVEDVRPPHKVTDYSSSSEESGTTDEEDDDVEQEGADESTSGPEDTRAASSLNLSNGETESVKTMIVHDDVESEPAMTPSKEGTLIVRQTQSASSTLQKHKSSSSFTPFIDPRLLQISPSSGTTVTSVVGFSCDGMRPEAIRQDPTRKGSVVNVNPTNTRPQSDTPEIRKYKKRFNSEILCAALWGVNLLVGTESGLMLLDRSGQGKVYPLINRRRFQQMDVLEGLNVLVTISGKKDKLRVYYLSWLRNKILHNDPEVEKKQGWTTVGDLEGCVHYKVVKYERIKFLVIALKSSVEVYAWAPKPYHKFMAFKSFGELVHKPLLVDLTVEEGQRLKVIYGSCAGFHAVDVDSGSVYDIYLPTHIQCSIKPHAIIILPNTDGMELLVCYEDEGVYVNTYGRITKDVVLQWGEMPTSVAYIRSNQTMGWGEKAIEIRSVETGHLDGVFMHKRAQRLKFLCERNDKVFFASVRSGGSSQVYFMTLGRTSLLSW

Row | SMILES | inhibition [%]
35 | Nc1nccc(-c2c(-c3ccc(F)cc3)nn3cc(C(F)(F)F)ccc23)n1 | -0.02
36 | CN1CCN(C(=O)c2ccc(NC(=O)Nc3ccc(N(C)c4ccnc(Nc5ccc(CS(C)(=O)=O)cc5)n4)cc3)cc2)CC1 | 13
37 | CCn1c(-c2nonc2N)nc2c(C#CC(C)(C)O)nc(OCCNC)cc21 | 3.57
38 | COc1ccc(-c2nn3ncccc3c2-c2ccnc(Nc3cccc(C(F)(F)F)c3)n2)cc1 | 3.02
39 | Cc1ccc(C(=O)NC2CC2)cc1-c1ccc2[nH]ncc2c1 | -2.51
40 | Cc1ccc2c(c1)/C(=N/Nc1ccc(S(N)(=O)=O)cc1)C(=O)N2 | 27.3
41 | FC(F)(F)c1ccc(-c2nn3ncccc3c2-c2ccnc(Nc3ccc4c(c3)OCCO4)n2)cc1 | 3.6
42 | NS(=O)(=O)c1ccc(Nc2cc(-c3cccc(O)c3)n[nH]2)cc1 | 7.82
43 | Cc1cc(O)cc(C)c1/C=C/c1cncc(C(=O)N(C)C)c1 | 6.12
44 | COc1cc(Nc2nccc(-c3cnn4ncccc34)n2)cc(OC)c1 | 26.1
45 | COc1cccc(-n2ncc3c(N/N=C/c4ccc(C)cc4)ncnc32)c1 | 4.74
46 | [O-][S+]1CCN(Cc2ccc(-c3ccc4ncnc(Nc5ccc(OCc6ccccc6)c(Cl)c5)c4c3)o2)CC1 | 0.26
47 | COc1ccc2ncnc(Nc3ccc(OCc4ccccc4)cc3)c2c1 | 3.79
48 | CN(C)C(=O)O[C@H]1CN[C@H](C#Cc2cc3ncnc(Nc4ccc(OCc5cccc(F)c5)c(Cl)c4)c3s2)C1 | 3.45
49 | NS(=O)(=O)c1ccc(NC=C2C(=O)Nc3ccc4ncsc4c32)cc1 | 69.4
50 | CS(=O)(=O)CCNCc1nc(-c2ccc3ncnc(Nc4ccc(OCc5cccc(C(F)(F)F)c5)cc4)c3c2)cs1 | 1.73
51 | CCS(=O)(=O)c1ccc(OC)c(Nc2nccc(N(C)c3ccc4c(C)n[nH]c4c3)n2)c1 | 4.51

Row | SMILES | inhibition [%]
52 | Nc1nccc(-c2c(-c3ccc(F)cc3)ncn2CCCN2CCOCC2)n1 | 3.81
53 | COC(=O)c1ccc2c(c1)C(=Cc1cc(Br)c(O)c(Br)c1)C(=O)N2 | 45.5
54 | COc1cc2ncnc(Nc3ccc4c(cnn4Cc4ccccc4)c3)c2cc1OC | 8.32
55 | O=S(=O)(CCOCc1ccc(-c2ccc3ncnc(Nc4ccc(OCc5cccc(F)c5)c(Cl)c4)c3c2)o1)c1ccccc1 | 6.19
56 | NC(=O)c1sc(-n2cnc3ccccc32)cc1OCc1ccccc1Br | 4.11
57 | NS(=O)(=O)c1cccc(-c2cc3ccncc3cc2OCc2ccccc2)c1 | 7.44
58 | Cc1cc(Cl)cc2c1NC(=O)C2=NNc1ccc(S(N)(=O)=O)cc1 | 12.7
59 | Oc1cccc(-c2nc(-c3ccccc3)[nH]c2-c2ccncc2)c1 | 4.05
60 | COC(=O)Nc1nc2cc(Oc3ccc(NC(=O)Nc4cccc(Br)c4)cc3)ccc2[nH]1 | 3.09
61 | Nc1nccc(C#Cc2cncnc2Nc2ccc(OCc3cccc(F)c3)c(Cl)c2)n1 | 6.33
62 | O=C1Nc2ccc(-c3cccnc3)cc2C1=Cc1cc(Br)c(O)c(Br)c1 | 69.3
63 | Nc1ccc(C#Cc2cncnc2Nc2ccc(OCc3cccc(F)c3)c(Cl)c2)cc1 | 2.07
64 | NS(=O)(=O)c1cccc(Nc2cc(-c3ccc(F)cc3)n[nH]2)c1 | 16.9
65 | CCS(=O)(=O)c1ccc(OC)c(Nc2ncc(-c3cccc(OC)c3)o2)c1 | 4.46
66 | CCn1c(-c2nonc2N)nc2ccc(F)cc21 | 4.2
67 | O=C1Nc2ccccc2/C1=C/Nc1ccc2[nH]c(=O)[nH]c2c1 | 25.3
68 | CS(=O)(=O)Nc1cccc(-c2ccc3c(NC(=O)C4CC4)n[nH]c3c2)c1 | 2.8
